Hits are enriched below; roughly 21% of the tested compounds scored in any of these assays.
MRP1 act: MRP-1 activation | H69AR cells + doxorubicin, viability rescue, CellTiter-Glo | viability increase, % at 10 µM | 140,000 compounds, 0.61% hits;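 active = viability gain under doxorubicin at or above a set limit, the compound median plus 3 SD, cut at about 4.7% in these data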;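 note: MRP-1 overexpressing cells given doxorubicin 25 µM after compound pretreatment; 18-22 h compound pretreatment then 72 h with doxorubicin before readout; 0% = doxorubicin-only wells and 100% = vehicle-treated cells without doxorubicin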
CYP2C19 inh: inhibitors of human CYP2C19; inhibition, % at 5 µM; P33261; 96,000 compounds, 21% hits; CYP2C19 Supersomes, luciferin-H EGE luminescence, 30 min; AID 778;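 active = CYP2C19 inhibition above a set limit at 5 µM in the primary screen, cut at about 50% in these data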;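 note: plate controls were negative control wells for no effect and 2.5 mM tranylcypromine positive control for full effect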
Target sequence (P33261 whole entry, looked up): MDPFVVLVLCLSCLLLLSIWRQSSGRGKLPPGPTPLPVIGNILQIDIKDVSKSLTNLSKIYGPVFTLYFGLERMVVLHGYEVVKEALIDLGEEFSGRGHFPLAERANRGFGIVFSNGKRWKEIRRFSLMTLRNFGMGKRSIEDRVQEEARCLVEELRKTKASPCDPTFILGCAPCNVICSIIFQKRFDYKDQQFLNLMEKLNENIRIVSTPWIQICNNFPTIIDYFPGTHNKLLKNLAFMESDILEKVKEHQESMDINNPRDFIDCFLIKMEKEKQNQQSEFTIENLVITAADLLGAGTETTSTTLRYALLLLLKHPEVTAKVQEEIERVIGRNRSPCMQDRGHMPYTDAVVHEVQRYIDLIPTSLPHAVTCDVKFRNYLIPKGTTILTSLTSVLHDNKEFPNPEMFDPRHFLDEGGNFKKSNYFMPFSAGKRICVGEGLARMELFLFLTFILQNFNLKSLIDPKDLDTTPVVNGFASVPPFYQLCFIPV
CYP2C9 inhib: inhibitors of human CYP2C9; P11712; CYP2C9 Supersomes, luciferin-H conversion, luminescence; inhibition, % at 5 µM; 96,000 compounds, 20% hits; AID 777;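 active = blocking of liver enzyme CYP2C9 beyond about 50% at 5 µM, limit read from the data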
MRP resist rev: reverses drug resistance mediated by MRP | H69AR cells + 2 uM doxorubicin, CellTiter-Glo, 72 h | differential viability (reversal), % at 10 µM | 85,000 compounds, 0.04% hits | AID 602;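 active = viability drop by adding the cancer drug above about 55%, with treated viability meeting a 40% cutoff, limit read from the data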;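 note: viability without doxorubicin minus viability with 2 µM doxorubicin for each compound; larger differential means the compound sensitizes cells more to doxorubicin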
CYP2C19 activ: activators of human cytochrome P450 2C19; P33261; recombinant CYP2C19, luciferin-H EGE luminescence; active compounds read high; 0 = fully inhibited enzyme, 1 = untreated enzyme; activation factor at 5 µM; 96,000 tested, under 10 active; AID 1025;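 active = activation factor of at least 2 at 5 µM in the primary screen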;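 note: 0 = wells with 2.5 mM tranylcypromine and 1 = vehicle-only wells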
CYP2C9 act: increases human cytochrome P450 2C9 activity; recombinant CYP2C9, luciferin-H conversion, luminescence; active compounds read high; factor 1 = untreated enzyme, 0 = blocked; activation factor at 5 µM; 96,000 compounds, 1.4% hits; AID 1024;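 active = activation factor of 2 or more for CYP2C9 at a 5 µM dose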;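 note: 0 = sulfaphenazole-blocked wells and 1 = vehicle-only wells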
Starred values were filed as active, the others as inactive; / = no result shown.

SMILES	MRP1 act	CYP2C19 inh	CYP2C9 inhib	MRP resist rev	CYP2C19 activ	CYP2C9 act
CCCCNC(=O)NS(=O)(=O)c1ccc(NS(=O)(=O)c2ccccc2)cc1	1	-2	55*	-8	1	0.4
Cc1cc(S(=O)(=O)N(Cc2ccccn2)Cc2ccco2)ccc1-n1cnnn1	-2	75*	54*	7	0.3	0.5
Cc1cc(C(=O)Cn2nnc3ccccc3c2=O)c(C)n1-c1ccccc1F	-2	52*	4	20	0.5	1
O=C(N/N=C/c1ccc(Sc2ccccn2)o1)c1cccc([N+](=O)[O-])c1	-2	/	/	/	/	/
O=C(Nc1cccc(Cl)c1)N1CCCC1	-1	0	-15	-8	1	1.1
CC(Oc1cc(-c2ccccc2)cc2ccccc12)C(=O)N1CCOCC1 (stereo unspecified)	-2	43	35	-32	0.6	0.6
COc1cccc(NS(=O)(=O)c2c(C)n(C)c(=O)n(C)c2=O)c1	-2	15	0	-1	0.8	1
COCc1cc(C)nc(N2CCN(Cc3ccccc3)CC2)c1C#N	-2	95*	14	8	0.1	0.9
COc1ccc(OCCN2C(=O)NC3(CCc4ccccc4C3)C2=O)cc1 (stereo unspecified)	-2	/	/	/	/	/
CCC(=O)Nc1sc2c(c1C#N)CC(C)(CC)OC2 (stereo unspecified)	0	51*	8	25	0.5	0.9
CC(C)CC(=O)c1c[nH]c(C(=O)NCCCn2ccnc2)c1	-2	41	82*	/	0.6	0.2
Cc1ccc(N(CC(=O)Nc2cc(Cl)ccc2Oc2ccccc2)S(C)(=O)=O)c(C)c1	-5	61*	46	/	0.4	0.5
CCC(NC(=O)Nc1nnc(C(F)(F)F)s1)(C(F)(F)F)C(F)(F)F	-3	15	71*	-5	0.8	0.3
O=C(O)CN1C(=O)SC(Nc2ccc(Cl)cc2)C1=O (stereo unspecified)	-3	16	0	-9	0.8	1
CCOc1ncccc1C(=O)Nc1ccccc1C(=O)NCc1ccc2c(c1)OCO2	-2	48	75*	21	0.5	0.3
COc1cc(NC(=S)N2CCN(C(=O)C3CCCO3)CC2)c(OC)cc1Cl (stereo unspecified)	-1	/	/	/	/	/
COC(=O)c1c(NC(=O)c2cccnc2Cl)sc(C(=O)N(C)C)c1C	-1	/	/	/	/	/
Cc1cccc(NC2=C(Cl)C(=O)OC2NC(=O)c2ccccc2)c1 (stereo unspecified)	0	40	54*	8	0.6	0.5
COc1ccccc1N1CCN(C(=O)Cn2c(=O)[nH]c3ccsc3c2=O)CC1	0	14	12	/	0.9	0.9
CCOC(=O)CSc1nc2ccccc2c(=O)[nH]1	0	-10	2	3	1.1	1
Cc1ccc(SCC(=O)NCCCN2CCOCC2)cc1	-1	6	5	7	0.9	0.9
O=C(CSc1nnnn1-c1cccc2c1CCCC2)NC1CCCC1	-2	10	-200	12	0.9	3*
CCNC(=S)N(CCc1cccc(C)c1)Cc1cc2cc(OC)c(OC)cc2[nH]c1=O	-4	/	/	/	/	/
O=C(COc1ccc(Cl)cc1Cl)NC(=O)N1CCCCC1	0	28	4	0	0.7	1
Cc1ccc(C)c(-n2ccnc2SCC(=O)O)c1	-1	4	59*	0	1	0.4
SMILES	MRP1 act	CYP2C19 inh	CYP2C9 inhib	MRP resist rev	CYP2C19 activ	CYP2C9 act
CC(C)C(C)(C#N)NC(=O)CSc1nc(C2CCCCC2)n(-c2ccccc2)n1 (stereo unspecified)	-2	/	/	/	/	/
Clc1ccc(-c2nnc3ccccn23)cc1	1	-13	-27	16	1.1	1.3
CN1CCN(S(=O)(=O)c2ccc(Br)s2)CC1	-2	9	4	5	0.9	1
COc1ccc(NS(=O)(=O)c2ccc3c(c2)Cc2ccccc2-3)cn1	1	43	88*	-11	0.6	0.1
CCCc1cc(=O)[nH]c(SCC(=O)N(C)C2CCS(=O)(=O)C2)n1 (stereo unspecified)	0	45	1	6	0.5	1
c1ccc(Cn2nnnc2C(c2cccnc2)N2CCN(c3ccccc3)CC2)cc1 (stereo unspecified)	-2	14	19	10	0.9	0.8
c1cn(CCCNc2ncnc3nc[nH]c23)cn1	-1	15	40	8	0.8	0.6
